Source: PubChem BioAssay (NCI)
About 83,000 compounds went through this panel and 20% of them were active in at least one assay; those are over-represented in the sample as a whole.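 Step 1: grow cells in 96-well plates. Step 2: add test compound at a single concentration. Step 3: incubate 48 h. Step 4: record percent growth.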 Unmarked numbers belong to inactive results. Activity calls are given as the source filed them. How the source made its calls: active means growth percent below 10; inactive means the rest.

Columns and labels:
Test in all cases: NCI-60 one-dose screen, 48 h (100 = growth as untreated, 0 = no growth, -100 = all killed)
Settings in all cases: 10 µM
[1] = test system: NCI-H23 lung
[2] = test system: NCI-H226 lung
[3] = test system: HOP-62 NSCLC
[4] = test system: NCI-H460 lung
[5] = test system: HOP-92 NSCLC
[6] = test system: NCI-H522 lung
[7] = test system: A549/ATCC NSCLC
[8] = test system: 786-0 renal
[9] = test system: COLO 205 colon
[10] = test system: DU-145 prostate
[11] = test system: K-562 leukemia
[12] = test system: MALME-3M melanoma
[13] = test system: MDA-MB-231 breast
[14] = test system: RXF 393 renal
[15] = test system: SF-268 CNS
[16] = test system: SF-295 CNS
[17] = test system: SF-539 CNS
[18] = test system: UACC-257 melanoma
[19] = test system: M14 melanoma

Structure (SMILES)	growth [1]	growth [2]	growth [3]	growth [4]	growth [5]	growth [6]	growth [7]	growth [8]	growth [9]	growth [10]	growth [11]	growth [12]	growth [13]	growth [14]	growth [15]	growth [16]	growth [17]	growth [18]	growth [19]
CCN(CC)CCCOc1cccc2c1C(=O)c1cccc(OCCCN(CC)CC)c1C2=O	38.2%	42.8%	48.1%	16.5%	21.2%	43.8%	22.3%	40.8%	-12% (active)	38.4%	16.1%	39.9%	35.5%	31.2%	44.3%	45.2%	40.2%	47.9%	48.1%
CC[C@@H](C(=O)[C@@H](C)[C@@H](O)[C@H](C)[C@@H]1O[C@@H]([C@@H](CC)C(=O)O)CC[C@@H]1C)C1O[C@]2(C=CC(=O)[C@]3(CC[C@@](C)([C@H]4CC[C@](O)(CC)[C@H](C)O4)O3)O2)[C@H](C)C[C@@H]1C (some centres undefined)	30.5%	28.3%	41.9%	23.8%	73.5%	24.6%	28.3%	24.7%	10.1%	48%	13.8%	-64.8% (active)	30.3%	25.8%	50.6%	4.02% (active)	16.2%	42.9%	9.56% (active)
CC(=O)Oc1cc(OC(C)=O)c2ccccc2c1OC(C)=O	70.8%	88.4%	90%	86.6%	107%	68.2%	82.5%	103%	92.9%	67%	70.5%	67.3%	67.7%	93.1%	87.9%	103%	100%	81.4%	84.1%
CCc1ccc(-c2ccc(-n3nc(C)c4c(N)nc(Cc5ccccc5)nc43)cc2)cc1	77.2%	56.6%	65.6%	51.4%	47.2%	49.2%	52.4%	46.6%	95.3%	77%	7.44% (active)	106%	38.2%	75.7%	66.1%	70.8%	80.9%	71.9%	30.3%
CN(C)CCOc1cccc(-c2nc3sccn3c2-c2ccnc(S(C)(=O)=O)n2)c1	100%	92.3%	79%	94.9%	53.7%	103%	97.9%	95.9%	106%	93%	101%	101%	80.2%	104%	101%	100%	86.6%	106%	105%
COc1ccc(/C(C#N)=C/c2cccc(OC)c2OC)cc1	80%	89%	88%	108%	86.4%	58.8%	67.5%	93.8%	88.8%	106%	33.3%	73.2%	83.3%	85.7%	92.5%	75.3%	94.6%	78%	86%
COc1ccc(-c2cc(-c3ccccc3)nc(SCCCCCCC(=O)NO)n2)cc1	50.9%	72.3%	57.2%	36%	49.3%	18.8%	50.1%	79.8%	44.8%	60%	26.7%	20.3%	68.9%	22.1%	97.4%	67.4%	73.2%	49.5%	48.2%
O=S(=O)(Oc1ccc(-c2ccc3sccc3c2)cc1)c1ccccc1	89%	92.5%	113%	103%	111%	87.3%	100%	100%	109%	107%	89.6%	105%	97.3%	97.1%	105%	93.9%	108%	104%	114%
O=C(Nc1cccc2c1CCCC2)c1cc2ccccc2cc1O	3.43% (active)	35.1%	69.9%	27.3%	-20.6% (active)	18.8%	33.8%	43.7%	92.3%	51.2%	16.9%	26.8%	34.8%	39.5%	38.2%	79.9%	34.2%	22.3%	21.5%
CC(C)c1cc(N=O)cc(C(C)C)c1O	95.2%	102%	101%	103%	108%	97.7%	97%	104%	112%	119%	106%	110%	99.3%	110%	104%	102%	109%	94.8%	123%
CCCN(CCC)C(=O)[C@H](CC)[C@@H]1CC[C@@H](C)[C@@H]([C@H](C)[C@@H](O)[C@@H](C)C(=O)[C@H](CC)C2O[C@]3(C=C[C@@H](O)[C@]4(CC[C@@](C)([C@H]5CC[C@](O)(CC)[C@H](C)O5)O4)O3)[C@H](C)C[C@@H]2C)O1 (some centres undefined)	-9.41% (active)	-2.4% (active)	14.2%	1.15% (active)	-21.1% (active)	-11.1% (active)	16.6%	15.8%	-64.2% (active)	31.5%	10.4%	-13.3% (active)	-40.3% (active)	-6.32% (active)	24.5%	-5.79% (active)	8.44% (active)	8.4% (active)	13.9%
O=C1c2ccccc2C(=O)c2c1ccc1c(=O)n(-c3ccccc3C(F)(F)F)nnc21	3.9% (active)	35.9%	23.8%	5.82% (active)	37.1%	16.7%	13.1%	60.5%	8.51% (active)	47.7%	15.2%	-51.3% (active)	3.26% (active)	28.9%	43.2%	52.5%	-27.2% (active)	-23.6% (active)	5.14% (active)
COc1cc(-c2nn(-c3cccc(NC(=O)CCNc4ccc(N5CCOCC5)cc4)c3)cc2-c2ccncc2)ccc1Cl	13.2%	25.9%	27.1%	4.77% (active)	-6.34% (active)	11.9%	17.5%	19.1%	1.38% (active)	29.2%	11.2%	21.9%	-9.17% (active)	20.9%	31.8%	13.4%	29.1%	20.1%	2.71% (active)
CCOC(=O)C1C(C(=O)OCC)C2C(=O)C3C(C(=O)OCC)C(C(=O)OCC)C3C(=O)C12 (centres undefined)	98.9%	100%	96.2%	103%	104%	104%	100%	103%	120%	110%	94.2%	106%	110%	112%	101%	101%	105%	108%	110%
COc1ccc2c(c1)OC(N)=C(C#N)C2c1cc(OC)c(OC)c(OC)c1 (centres undefined)	16.3%	54.2%	38.9%	1.65% (active)	-0.922% (active)	-27.9% (active)	16.2%	15.2%	-48.6% (active)	-19.5% (active)	7.08% (active)	26.9%	4.49% (active)	38.7%	22.8%	4.98% (active)	4.42% (active)	68.2%	5.11% (active)
O=C(Nc1nc(-c2ccccc2)nc2c1sc(=S)n2-c1ccccc1)C(F)(F)F	89.9%	90.3%	101%	99.3%	81.4%	86.6%	74.9%	98.9%	115%	99.6%	79.4%	124%	89.7%	98%	98.4%	88.4%	96.5%	82.9%	101%
